PubChem BioAssay AID2685 (National Center for Advancing Translational Sciences (NCATS), 2010)
In all, about 320,000 compounds went through this assay and about 2,100 (0.66%) were called active. Roughly 53% stayed inconclusive and do not appear here. Calls come from the whole dose curve; as a rule, active = well fitted inhibition curve with a large enough effect in the signal ratio, with a control signal flat (not every such curve was filed as active); inconclusive = small, poorly fitted or top-dose-only effect, or effect the other way, or a change in a side signal; inactive = flat fitted curve, though single readings scatter; the % refers to the signal ratio. Only a selection was taken, and actives are over-represented in it overall.

assay: qHTS Assay for Lipid Storage Modulators in Drosophila S3 Cells; conditions: BODIPY lipid droplet fluorescence, 18-24 h, cells fed with added oleic acid; cell number change: measured here: cell count max response; series mostly up to 46.1 µM;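 for cell number change: cells counted by Cell Tracker Red CMTPX staining in the red channel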; for lipid storage change, negative = inhibition: % is set by controls: 0 for no effect and ±100 for the full control effect
Method in brief: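 Laser-scanning cytometry quantifies lipid droplet accumulation (500–530 nm total intensity; droplet/cell object ratio) in oleic acid-fed (400 uM added) Drosophila S3 cells treated with a concentration series. 20 uM Triacsin C defined 100% inhibition.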
Potency is the fitted concentration of half-maximal effect.

**Q.** For `CCC(=O)Nc1ccccc1-c1nc2ccccc2[nH]c1=O`, which Potency is on record?
**A.** inactive

**Q.** What about the cell number change of the same compound?
**A.** -8.79%

**Q.** With `CCc1c(O)nc(SCC(=O)Nc2ccccc2OC)n(-c2ccccc2C)c1=O` as the compound, how does the Potency read?
**A.** inactive

**Q.** With `N/C(=N\S(=O)(=O)c1cccs1)c1ccccc1` as the compound, how does the Potency read?
**A.** inactive

**Q.** And the cell number change?
**A.** 3.91%

**Q.** Which Potency does the source give for `COc1ccc(NC(=O)COC(=O)[C@@H]2CCCN2C(=O)c2cccs2)cc1` here?
**A.** 29.1 µM (active)

**Q.** What about the cell number change of the same compound?
**A.** 7.9%

**Q.** For `Cc1ccc(C(=O)CCC(=O)OCc2nnc(-c3ccccc3)o2)cc1`, which Potency is on record?
**A.** inactive

**Q.** With `Oc1[nH]c2ccccc2c1N=Nc1c(F)c(F)c(C(F)(F)F)c(F)c1F` as the compound, how does the Potency read?
**A.** inactive

**Q.** What about the cell number change of the same compound?
**A.** 14.6%

**Q.** For `O=C(CCN1C(=O)c2ccccc2C1=O)Nc1ccc(F)cc1F`, which Potency is on record?
**A.** inactive

**Q.** And the cell number change?
**A.** 5.85%

**Q.** With `Cc1ccccc1OCC(=O)OCC(=O)NC1CCCCCC1` as the compound, how does the cell number change read?
**A.** -24.2%

**Q.** And the outcome?
**A.** inactive [at 0.0737 µM]

**Q.** With `CCOc1ccc2ccccc2c1/C=N/NC(=O)c1ccncc1` as the compound, how does the Potency read?
**A.** inactive

**Q.** And the cell number change?
**A.** 6.87%

**Q.** What does the source list for `O=C(NCCCNC(=O)c1ccccc1Br)c1ccccc1Br`?
**A.** Potency: inactive; cell number change: -12.7%

**Q.** With `COc1ccc(S(=O)(=O)Nc2cccc(-n3cnnn3)c2)cc1` as the compound, how does the Potency read?
**A.** inactive

**Q.** What about the cell number change of the same compound?
**A.** -4.25%

**Q.** Which results are given for `COc1ccc(Oc2cccc(Cl)c2CNC(=O)CCCC(=O)O)cc1`?
**A.** Potency: inactive; cell number change: -4.23%

**Q.** For `O=C(Cn1cnc2ccccc2c1=O)c1ccccc1`, which Potency is on record?
**A.** inactive

**Q.** What about the cell number change of the same compound?
**A.** -5.21%

**Q.** What does the source list for `CCOC(=O)c1c(NC(=O)c2ccc(S(=O)(=O)N3CCOCC3)cc2)sc2c1CCN(C(C)C)C2`?
**A.** Potency: inactive; cell number change: 6.84%

**Q.** What does the source list for `Cc1cc(=O)oc2c3c(cc(OCC(=O)N4CCC(C(=O)O)CC4)c12)OC(C)(C)CC3`?
**A.** Potency: inactive; cell number change: 22.1%

**Q.** Which Potency does the source give for `Cc1occc1C(=O)N1CCN(c2ccc(Cl)c(Cl)c2)CC1` here?
**A.** inactive

**Q.** With `CN(C)CC(=O)N1c2ccccc2CCc2ccc(NC(=O)c3ccc(N)cc3)cc21` as the compound, how does the Potency read?
**A.** inactive

**Q.** For `COc1ccc(NC(C)=O)cc1S(=O)(=O)NC(Cc1ccccc1)C(=O)NCc1ccccc1C` (stereo not given), which Potency is on record?
**A.** 1.84 µM (active)

**Q.** What about the cell number change of the same compound?
**A.** -19.4%

**Q.** With `COc1cccc(N2CCN(c3ccc4nnc(CCC(=O)Nc5cccc(C(C)=O)c5)n4n3)CC2)c1` as the compound, how does the Potency read?
**A.** inactive

**Q.** And the cell number change?
**A.** -9.88%

**Q.** For `O=C(NC(=S)NCc1cccnc1)c1cc2ccccc2o1`, which Potency is on record?
**A.** inactive

**Q.** What about the cell number change of the same compound?
**A.** -19.5%

**Q.** With `O=S(=O)(c1cccc2nsnc12)N1CCN(Cc2ccccc2)CC1` as the compound, how does the Potency read?
**A.** 6.51 µM (active)

**Q.** What about the cell number change of the same compound?
**A.** 1.32%

**Q.** Which results are given for `Cc1c(Br)cc(C(=O)O)c(C)c1C`?
**A.** Potency: 25.9 µM (active); cell number change: -29.4%

**Q.** Which Potency does the source give for `CCC(C(=O)NC(C)(C)C)N(Cc1ccccc1Cl)C(=O)c1snc(C(N)=O)c1N` (stereo not given) here?
**A.** inactive

**Q.** What about the cell number change of the same compound?
**A.** -22.3%

**Q.** Which Potency does the source give for `CCCCn1c(=O)[nH]c(=O)c2c1nc(-c1ccc(OC)c(Br)c1)n2CC(C)C` here?
**A.** 0.326 µM (active)

**Q.** What about the cell number change of the same compound?
**A.** 9.66%

**Q.** Which lipid storage change, negative = inhibition does the source give for `Cc1ccc(S(=O)(=O)Nc2cccc(-c3ccc4nncn4n3)c2)cc1` here?
**A.** -0.542% [at 0.0737 µM] (inactive)
